These results are taken from PubChem BioAssay.

The source made the active and inactive calls.

Experiment [1] relates to Plasmodium falciparum Sir2 (PF13_0152, Sir2A). As to the kind of experiment: pfSir2 binders on small-molecule microarrays, primary screen, biochemical, small-molecule microarray, 635 nm fluorescence (AID 1098).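 Further: score merges spot fluorescence intensity with its signal-to-noise ratio.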 To be noted: small-molecule microarray binding, fluorescence 635 nm; higher = more signal.
The nature of experiment [2]: small-molecule microarray binders of probe aDKK1, primary screen, biochemical, biotinylated probe, 635/667 nm fluorescence (AID 1099).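 Further: score merges 667nm spot fluorescence with signal to noise across triplicate slides.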 To be noted: higher = more signal.
Experiment [3] is described as follows: small-molecule microarray binders of probe aCHRDL2, primary screen, biochemical, biotinylated probe, 635/667 nm fluorescence (AID 1100). To be noted: higher = more signal.
A short description of experiment [4]: splicing luciferase reporter signal modulators, primary screen, spliceosome inhibition project, cell-based, HEK293, splice +/- reporter (AID 1101).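 Further: HEK293 cells carrying a splicing-competent luciferase reporter gene; test concentration not given here.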 To be noted: luminescence, 24 h, higher = more signal, called active from +8 up or from −8 down. (In a reporter assay the amount or activity of a reporter protein is the signal.)
Experiment [5] deals with Fibroblast growth factor 10 (Homo sapiens) (UniProt O15520). The experiment in a line: FGF10 binders on small-molecule microarrays, primary screen, biochemical, small-molecule microarray, 635 nm fluorescence (AID 1102). To be noted: FGF10 binding, fluorescence 635 nm, higher = more signal.
Fibroblast growth factor 10 (Homo sapiens), sequence (O15520 whole entry, looked up): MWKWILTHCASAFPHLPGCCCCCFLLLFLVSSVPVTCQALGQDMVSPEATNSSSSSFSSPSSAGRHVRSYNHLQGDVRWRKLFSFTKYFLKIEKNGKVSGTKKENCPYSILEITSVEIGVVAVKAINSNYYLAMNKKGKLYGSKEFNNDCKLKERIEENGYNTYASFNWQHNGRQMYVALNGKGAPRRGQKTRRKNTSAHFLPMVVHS
Experiment [6] concerns glycogen synthase kinase-3 (GSK3A per assay name; protocol says GSK3B). The experiment in a line: GSK3 binders on small-molecule microarrays, primary screen, biochemical, small-molecule microarray, 635 nm fluorescence, GSK3A (AID 1103). Further: the record names both GSK3A and GSK3B. To be noted: small-molecule microarray binding, fluorescence 635 nm; higher = more signal.
The target of experiment [7] is Epidermal growth factor receptor (Homo sapiens) (UniProt P00533). As to the kind of experiment: EGFR binders on small-molecule microarrays, primary screen, biochemical, small-molecule microarray, 635 nm fluorescence (AID 1104).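 Further: score merges 667 nm emission intensity with spot signal to noise over triplicate slides.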 To be noted: EGFR binding, higher = more signal.
Epidermal growth factor receptor (Homo sapiens), sequence (P00533 whole entry, looked up): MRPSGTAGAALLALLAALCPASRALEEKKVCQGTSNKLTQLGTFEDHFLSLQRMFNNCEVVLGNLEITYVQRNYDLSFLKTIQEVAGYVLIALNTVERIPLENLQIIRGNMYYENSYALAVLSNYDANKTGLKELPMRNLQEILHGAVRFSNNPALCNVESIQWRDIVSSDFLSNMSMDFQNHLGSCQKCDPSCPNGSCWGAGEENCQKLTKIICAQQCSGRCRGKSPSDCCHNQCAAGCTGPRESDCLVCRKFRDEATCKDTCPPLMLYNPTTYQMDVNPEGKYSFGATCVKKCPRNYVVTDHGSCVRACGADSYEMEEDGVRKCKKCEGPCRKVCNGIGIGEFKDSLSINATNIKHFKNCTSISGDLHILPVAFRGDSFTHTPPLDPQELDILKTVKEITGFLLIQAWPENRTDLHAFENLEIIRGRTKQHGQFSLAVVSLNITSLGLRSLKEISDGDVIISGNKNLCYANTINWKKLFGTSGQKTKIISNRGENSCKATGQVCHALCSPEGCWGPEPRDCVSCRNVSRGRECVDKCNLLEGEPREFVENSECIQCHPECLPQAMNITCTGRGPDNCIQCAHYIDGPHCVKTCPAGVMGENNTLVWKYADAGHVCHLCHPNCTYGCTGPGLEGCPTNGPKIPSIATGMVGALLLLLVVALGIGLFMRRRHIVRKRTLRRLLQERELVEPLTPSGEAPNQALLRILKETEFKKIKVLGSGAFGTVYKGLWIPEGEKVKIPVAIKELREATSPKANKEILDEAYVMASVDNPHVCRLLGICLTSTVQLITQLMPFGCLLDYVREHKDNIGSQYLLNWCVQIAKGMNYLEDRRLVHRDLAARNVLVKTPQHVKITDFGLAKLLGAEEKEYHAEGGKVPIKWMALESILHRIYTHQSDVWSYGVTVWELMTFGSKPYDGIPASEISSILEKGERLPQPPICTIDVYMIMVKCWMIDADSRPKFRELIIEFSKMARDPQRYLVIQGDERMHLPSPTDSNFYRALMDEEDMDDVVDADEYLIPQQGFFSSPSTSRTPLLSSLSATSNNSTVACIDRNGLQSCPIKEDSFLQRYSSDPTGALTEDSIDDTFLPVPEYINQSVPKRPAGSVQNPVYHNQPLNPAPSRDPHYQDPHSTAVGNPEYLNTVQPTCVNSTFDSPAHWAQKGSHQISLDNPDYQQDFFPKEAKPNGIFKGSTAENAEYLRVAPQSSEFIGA
Experiment [8] concerns the target Follistatin-related protein 3 (Homo sapiens) (UniProt O95633). The experiment in a line: FSTL3 binders on small-molecule microarrays, primary screen, biochemical, small-molecule microarray, 635 nm fluorescence (AID 1105).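 Further: score merges emission near 667 nm and signal to noise per printed spot across three slides.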 To be noted: FSTL3 binding, higher = more signal.
In experiment [9] the target is Dickkopf-related protein 1 (Homo sapiens) (UniProt O94907). As to the kind of experiment: DKK1 binders on small-molecule microarrays, primary screen, biochemical, small-molecule microarray, 635 nm fluorescence scan (AID 1106).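 Further: score merges emission near 667 nm with signal to noise over three replicate slides.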 To be noted: DKK1 binding, higher = more signal.
Dickkopf-related protein 1 (Homo sapiens), sequence (O94907 whole entry, looked up): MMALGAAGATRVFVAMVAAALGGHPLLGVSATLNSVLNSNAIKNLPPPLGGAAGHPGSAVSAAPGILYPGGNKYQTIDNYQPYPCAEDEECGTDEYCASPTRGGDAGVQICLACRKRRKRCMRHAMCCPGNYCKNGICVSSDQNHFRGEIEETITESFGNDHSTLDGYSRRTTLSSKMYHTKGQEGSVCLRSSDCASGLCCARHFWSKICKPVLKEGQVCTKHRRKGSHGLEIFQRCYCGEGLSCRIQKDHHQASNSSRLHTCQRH
For experiment [10], the system named is Inhibin beta A chain (activin A). The experiment in a line: INHBA (activin A) binders on microarrays, primary screen, biochemical, small-molecule microarray, 635 nm fluorescence scan (AID 1107).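 Further: mouse activin A protein probed at 4.33 µg/mL on printed slides; score merges bound-protein fluorescence near 667 nm with spot signal-to-noise.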 To be noted: small-molecule microarray binding, higher = more signal.
The test system of experiment [11] is Human papillomavirus type 1a protein E7 (residues 44-93). The experiment in a line: HPV1a E7 fragment binders on microarrays, primary screen, biochemical, small-molecule microarray, residues 44-93, 635 nm fluorescence (AID 1108).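 Further: E7 fragment applied at 1 µg/mL in TBST for 1 h at 4 C; score combines spot fluorescence with its signal to noise ratio.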 To be noted: small-molecule microarray binding, fluorescence 635 nm; higher = more signal.
The nature of experiment [12]: modulators of HCV replicon luciferase signal, primary screen, HCV replication inhibitor project, Huh7 cells, luciferase reporter (AID 1109).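 Further: huh7 hepatoma cells harbouring a luciferase neomycin HCV replicon reporter; luciferase luminescence as measure of HCV replicon replication; test concentration not given here.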 To be noted: 48 h, higher = more signal.
Experiment [13] has as its target Left-right determination factor 2 (Homo sapiens) (UniProt O00292). As to the kind of experiment: LEFTY2 binders on small-molecule microarrays, primary screen, biochemical, small-molecule microarray, 635 nm fluorescence scan (AID 1110). To be noted: LEFTY2 binding, higher = more signal.
Experiment [14] addresses Calmodulin-1 (Homo sapiens) (UniProt P0DP23). As to the kind of experiment: CALM1 binders on microarrays, EGTA buffer, profiling panel, biochemical, small-molecule microarray, Cy5-labelled CALM1 (AID 1111).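 Further: labelled calmodulin applied in Tris saline Tween buffer holding calcium plus EGTA and DTT.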 To be noted: Cy5-CALM1 binding fluorescence, higher = more signal.
Experiment [15] has the same target. As to the kind of experiment: calcium-bound CALM1 binders on microarrays, profiling panel, artefact control for SMM control-protein annotation, biochemical, small-molecule microarray, Cy5-labelled CALM1, plus calcium (AID 1112).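 Further: score merges spot fluorescence with signal to noise from triplicate slides.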 To be noted: Cy5-CALM1 binding fluorescence, higher = more signal.
Experiment [16] can be described thus: small-molecule microarray binders of probe aWnt5a, primary screen, biochemical, biotinylated probe, 635/667 nm fluorescence (AID 1113).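 Further: score merges 667 nm fluorescence intensity with signal-to-noise per printed feature.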 To be noted: higher = more signal.
Experiment [17] can be described thus: small-molecule microarray binders of probe aShh, primary screen, biochemical, biotinylated probe, 635/667 nm fluorescence (AID 1114).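 Further: probe is biotin-labelled aShh protein from a stem cell growth factor screen; measures binding of labelled protein to compounds printed on the slide; score merges feature fluorescence at 667 nm with signal-to-noise.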 To be noted: higher = more signal.
Experiment [18] is described as follows: small-molecule microarray binders of probe aNog, primary screen, biochemical, biotinylated probe, 635/667 nm fluorescence (AID 1115).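 Further: probe is biotinylated aNog protein used at 0.15 µg/mL for 1 h at 4 C; z-score combines 667 nm fluorescence of each spot with its signal to noise.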 To be noted: higher = more signal.
Experiment [19] concerns the target Torsin-1A-interacting protein 1 (Homo sapiens) (UniProt Q5JTV8). The experiment in a line: LAP1 binders from COS7 cell lysate, primary screen, small-molecule microarray, 635/667 nm fluorescence (AID 1116). To be noted: COS7-hLAP1 lysate binding, 635 nm fluorescence, higher = more signal.
The target of experiment [20] is Alpha-bungarotoxin (Bungarus multicinctus) (UniProt P60615). As to the kind of experiment: alpha-bungarotoxin binders on microarray, profiling panel, artefact control for SMM control protein annotation, biochemical, small-molecule microarray, Alexa647 label, 635/667 nm fluorescence (AID 1117). To be noted: alpha-BTX-A647 binding fluorescence, higher = more signal.
Alpha-bungarotoxin (Bungarus multicinctus), sequence (P60615 whole entry, looked up): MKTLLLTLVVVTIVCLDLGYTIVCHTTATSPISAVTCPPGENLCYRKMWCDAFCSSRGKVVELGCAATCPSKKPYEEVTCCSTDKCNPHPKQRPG

Left-right determination factor 2 (Homo sapiens), sequence (O00292 whole entry, looked up): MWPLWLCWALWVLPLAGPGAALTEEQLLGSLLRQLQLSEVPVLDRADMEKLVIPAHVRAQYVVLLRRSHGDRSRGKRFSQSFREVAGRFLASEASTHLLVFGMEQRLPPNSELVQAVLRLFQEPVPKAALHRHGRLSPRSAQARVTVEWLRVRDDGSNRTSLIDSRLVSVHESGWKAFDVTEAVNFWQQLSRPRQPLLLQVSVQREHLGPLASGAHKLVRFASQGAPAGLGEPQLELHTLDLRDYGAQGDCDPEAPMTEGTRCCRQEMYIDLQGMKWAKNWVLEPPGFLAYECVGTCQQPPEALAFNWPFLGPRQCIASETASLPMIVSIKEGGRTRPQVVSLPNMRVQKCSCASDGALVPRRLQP
Torsin-1A-interacting protein 1 (Homo sapiens), sequence (Q5JTV8 whole entry, looked up): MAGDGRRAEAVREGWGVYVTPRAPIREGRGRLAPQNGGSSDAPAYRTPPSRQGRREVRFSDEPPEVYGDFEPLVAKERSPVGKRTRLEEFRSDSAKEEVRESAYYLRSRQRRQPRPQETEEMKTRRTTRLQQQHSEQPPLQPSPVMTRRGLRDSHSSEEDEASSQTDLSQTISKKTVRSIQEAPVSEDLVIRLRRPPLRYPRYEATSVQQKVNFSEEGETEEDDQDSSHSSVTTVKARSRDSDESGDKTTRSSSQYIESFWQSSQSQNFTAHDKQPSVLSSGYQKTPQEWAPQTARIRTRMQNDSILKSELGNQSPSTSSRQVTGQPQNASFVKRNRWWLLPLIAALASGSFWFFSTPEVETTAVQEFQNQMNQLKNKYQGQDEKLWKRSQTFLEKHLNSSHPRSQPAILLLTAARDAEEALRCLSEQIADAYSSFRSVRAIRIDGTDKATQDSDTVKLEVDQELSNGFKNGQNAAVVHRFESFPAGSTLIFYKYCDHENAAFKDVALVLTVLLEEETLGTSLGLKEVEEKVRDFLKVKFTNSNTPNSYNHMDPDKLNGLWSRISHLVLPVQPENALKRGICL
Follistatin-related protein 3 (Homo sapiens), sequence (O95633 whole entry, looked up): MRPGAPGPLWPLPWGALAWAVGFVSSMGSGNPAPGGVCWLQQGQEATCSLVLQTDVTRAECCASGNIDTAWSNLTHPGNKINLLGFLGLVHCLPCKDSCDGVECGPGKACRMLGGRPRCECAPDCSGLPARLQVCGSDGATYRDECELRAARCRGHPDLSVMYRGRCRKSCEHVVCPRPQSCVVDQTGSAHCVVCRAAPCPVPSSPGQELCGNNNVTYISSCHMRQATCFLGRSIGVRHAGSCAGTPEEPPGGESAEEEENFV

With `COCCOC(=O)N1C(=O)[C@@]2(c3cc(C#CCC(C(=O)OC)C(=O)OC)ccc31)[C@H](c1ccc(O)cc1)N1[C@H](c3ccccc3)[C@H](c3ccccc3)OC(=O)[C@H]1[C@@H]2C(N)=O`, the composite z-score amounted to 0.224 in [1]; 0.36 in experiment [2]; 0.461 in [3]; 0.833 in experiment [5]; 1.06 in experiment [6]; 0.212 in experiment [7]. In addition, the composite z-score stood at 0.825 in experiment [8]; 0.417 in experiment [9]; 0.626 in experiment [10]; 0.698 in experiment [11]; 0.715 in experiment [13]; 0.537 in experiment [14]. Besides, the composite z-score in experiment [15] was -0.259; in experiment [16], 0.0297; in experiment [17] it was 0.0469; in [18] it was 1.29; in [19] it was 1.03; in experiment [20] it was 0.944. Also, the z-score in experiment [4] is -1.06 (inactive); in experiment [12] it was -0.633.

Turning to `C=CC[C@@H](OC(=O)Nc1ccc(OC)cc1)c1ccc(O)c2ccccc12`, the composite z-score is 1.43 in experiment [1]; -0.0942 in experiment [2]; -0.0826 in [3]; 1.2 in [5]; 1.28 in [6]; 1.06 in experiment [7]. Besides, the composite z-score in experiment [8] was found to be 1.4; in experiment [9], 1.23; in [10], 1.07; in experiment [11], 0.94; in experiment [13], 1.07; in [14], 0.0871. For the same compound, the composite z-score in [15] is -0.738; in experiment [16], -0.0006; in [17], -0.154; in experiment [18] it was -0.139; in experiment [19], 0.3; in experiment [20] it was 0.824. The z-score was -0.806 (inactive) in experiment [4] and -3.47 in experiment [12].

`O=C1O[C@H](c2ccccc2)[C@H](c2ccccc2)N2[C@H]1[C@@H](C(=O)Nc1nc3ccccc3s1)[C@]1(C(=O)Nc3ccccc31)[C@H]2c1ccc(O)cc1`: the composite z-score in experiment [1] was 1.57; in [2] it was -0.0334; in [3] it was 0.126; in experiment [5] it was 0.939; in experiment [6], 1.08; in [7] it was 0.598. Further, the composite z-score in [8] was 1.31; in [9], 1.11; in experiment [10] it was 0.435; in [11], 1.35; in [13] it was 0.684; in [14], 0.281. The composite z-score was -0.322 in experiment [15]; -0.0903 in experiment [16]; -0.138 in experiment [17]; -0.0272 in experiment [18]; 0.536 in experiment [19]; 1.27 in [20]. In addition, the z-score in experiment [4] is -0.449 (inactive); in [12], -1.35.

Consider `C=C(COC)C(=O)CC[C@H](OC(C)=O)c1cccc(OCCO)c1`, for which the composite z-score in experiment [1] was -0.443; in [2], -0.305; in experiment [3], -0.0122; in experiment [5], 1.06; in experiment [6], 0.121; in [7] it was -0.92. In addition, the composite z-score in experiment [8] is -0.249; in experiment [9] it was -0.118; in experiment [10], 0.35; in [11], -0.76; in experiment [13], -0.729; in experiment [14] it was -0.779. Moreover, the composite z-score in experiment [15] is -0.773; in experiment [16] it was -0.124; in experiment [17], 0.111; in experiment [18], -0.0428; in experiment [19], 0.8; in [20], 1.24. Also, the z-score is -0.637 (inactive) in experiment [4] and -0.574 in [12].

Consider `COCCOC(=O)N1C(=O)[C@@]2(c3cc(C#CCC(C(=O)OC)C(=O)OC)ccc31)[C@H](C(=O)N1CCN(c3ncccn3)CC1)[C@H]1C(=O)O[C@H](c3ccccc3)[C@H](c3ccccc3)N1[C@@H]2c1ccc(OCCO)cc1`, for which the composite z-score is 1.56 in [1]; -0.0747 in [2]; 0.0277 in experiment [3]; 0.699 in experiment [5]; 1.1 in experiment [6]; 0.275 in [7]. The composite z-score in experiment [8] is 0.626; in experiment [9], -0.0047; in [10] it was 0.149; in experiment [11], 1.34; in experiment [13], 0.521; in experiment [14], 0.505. The composite z-score was -0.127 in experiment [15]; -0.0778 in [16]; -0.2 in [17]; -0.213 in experiment [18]; 0.383 in [19]; 0.536 in experiment [20]. In addition, the z-score was -0.923 (inactive) in experiment [4] and -0.974 in experiment [12].
